# Bioassay records from PubChem BioAssay.
# AmpC inh no detg: qHTS Inhibitors of AmpC Beta-Lactamase (assay without detergent); actives 0.52% (n = 330,000); Potency, µM (titrated, usually from 57.1 µM), inactives show at the top dose activity change, negative = inhibition, actives largely listed as inhibitors; P00811; AmpC nitrocefin hydrolysis, absorbance 480 nm, 0.0001% Triton;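 further: potency means the concentration at half of the fitted maximal effect; plate controls were no compound for no effect and no enzyme for full effect; nearly all actives have a fitted effect of over 20% in size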
# Target sequence (P00811 whole entry, looked up): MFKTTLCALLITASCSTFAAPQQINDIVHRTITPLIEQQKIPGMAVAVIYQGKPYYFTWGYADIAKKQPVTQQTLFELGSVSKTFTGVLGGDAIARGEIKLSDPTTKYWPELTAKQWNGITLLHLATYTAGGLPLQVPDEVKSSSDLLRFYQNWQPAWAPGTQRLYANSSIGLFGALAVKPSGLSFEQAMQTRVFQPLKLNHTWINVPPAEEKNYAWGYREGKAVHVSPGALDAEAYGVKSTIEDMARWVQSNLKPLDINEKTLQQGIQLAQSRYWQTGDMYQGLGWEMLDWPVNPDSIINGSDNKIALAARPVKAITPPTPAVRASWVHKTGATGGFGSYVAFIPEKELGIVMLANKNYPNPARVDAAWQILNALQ
#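 20 mM phosphate pH 7.0 + 0.01% (detergent screen) or 0.0001% Triton X-100; 5.3 nM AmpC reagent; cpd preinc 15 min RT; nitrocefin (800 uM stock) to start; A480 q20 s × 4 min; Activity was normalised to no-enzyme and no-compound control wells.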
# Cycloheximide cs: Cycloheximide Counterscreen for Small Molecule Inhibitors of Shiga Toxin. cell reporter, cycloheximide protein synthesis inhibition counterscreen. max response, %. actives 12% (n = 300,000); in the data active means max response mostly above about 13%, no sharp cut-off; inactive means mostly below about 14%; further: read at 38.3 µM for the half of the compounds with a filed dose; 0% is about no effect
# SARS PLpro yeast: qHTS of Yeast-based Assay for SARS-CoV PLP. S. cerevisiae expressing SARS-CoV PLpro, growth rescue. Potency, µM (titrated, usually from 32.9 µM), for the others: top-dose activity, positive = growth rescue, hits mostly activators. actives 0.19% (n = 330,000). AID 485353, 2010; calls by dose curve; further: potency means the concentration at half of the fitted maximal effect; 0% is about no effect; nearly all actives have a fitted effect of over 55% in size
# AmpC detergent: qHTS Inhibitors of AmpC Beta-Lactamase (assay with detergent). P00811. AmpC hydrolysis of nitrocefin, absorbance 480 nm, 0.01% Triton. Potency, µM (highest dose often 114 µM), for inactives: at the highest dose activity change, negative = inhibition, usual class: inhibitors. actives 0.041% (n = 370,000). AID 485294, 2010;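 further: potency means the concentration at half of the fitted maximal effect; 0% = no-compound wells and -100% = no-enzyme wells; nearly all actives have a fitted effect of over 25% in size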
#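 AmpC (5.3 nM in the dispensed reagent) in 20 mM phosphate pH 7.0 with 0.01% (detergent screen) or 0.0001% Triton X-100 was preincubated with compounds for 15 min at room temperature. Nitrocefin was then added from an 800 uM solution, and hydrolysis was followed at 480 nm.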
# Shiga inhibitor: A qHTS for Small Molecule Inhibitors of Shiga Toxin. Vero cells, Shiga toxin protein synthesis inhibition reporter. inhibition, % at 38.7 µM. actives 9.2% (n = 290,000). AID 2315, 2010; in the data active means inhibition mostly above about 28%, no sharp cut-off; inactive means mostly below about 43%; further: 0% is about no effect
# AMA1 RON2 block: qHTS for Inhibitors of AMA1-RON; Towards Development of Antimalarial Drug Lead: Primary Screen; Plasmodium falciparum AMA1 (3D7) - RON2 peptide interaction; AlphaScreen AMA1-biotinylated RON2 peptide binding; Potency, µM (series often up to 58.2 µM), without a hit: top-dose activity change, negative = inhibition, usual class: inhibitors; actives 0.2% (n = 360,000); AID 720542, 2013;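 further: potency means the concentration at half of the fitted maximal effect; 0% = vehicle wells and -100% = peptide control; nearly all actives have a fitted effect of over 45% in size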
#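 AMA1 (3D7) with his tag at 25 nM final met compounds first, then biotinylated RON2 peptide at 25 nM; detection used donor plus acceptor beads, 10 µg/mL apiece, read by AlphaScreen after 30 min at room temperature.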
# Active calls of the source: *; i = inactive; ? = inconclusive; . = not tested or not shown; [ ] = dose if it differs, or a comment. The entries come from a sample that favours hits as a whole. Unless noted, the call rests on the fitted dose curve; in most records, active means well fitted curve in the direction sought with a large enough effect; inconclusive means small, poorly fitted or top-dose-only effect, or another doubt; inactive means no such curve, though single readings can be large; an effect the other way counts as inactive or inconclusive.
SMILES,AmpC inh no detg,Cycloheximide cs,SARS PLpro yeast,AmpC detergent,Shiga inhibitor,AMA1 RON2 block
Cc1cccc(NC(=O)c2cc(-c3cc(C)c(C)cc3O)n[nH]2)c1,-24%,28*,-1%,-14%,43*,38%
Cc1c(N=Cc2nc3ccccc3n2C)c(=O)n(-c2ccccc2)n1C,-7%,49*,2%,-1%,64*,40%
CCCN(CCC)S(=O)(=O)c1ccc(C(=O)Nc2nc3c(s2)CCc2ccccc2-3)cc1,-27%,-2,-7%,-4%,-7,1%
O=C(Nc1ccc2c(c1)OCCO2)c1ccc2ccccc2n1,-46%,39*,-5%,-2%,45*,?
Nc1c(C(=O)Nc2cccc(F)c2)nnn1-c1cccc(C(F)(F)F)c1,-29%,18*,1%,0%,60*,-4%
Cc1cc(C)cc(-n2c(O)c(C=Nc3ccc(N4CCOCC4)cc3)c(=O)[nH]c2=S)c1,-7%,-1,-6%,3%,-7,12%
CC(=O)Nc1cc(-c2cccc(C(=O)NCCO)c2)cn2c(-c3ccc(F)cc3)cnc12,.,.,.,.,.,-7%
O=C(COc1ccc2c3c(c(=O)oc2c1)CCC3)N1CCCCC1,-6%,25*,1%,-5%,86*,12%
COc1cc(/C=C2\N=C(c3ccccc3)OC2=O)ccc1OC(C)=O,-4%,7.5*,5%,-13%,-14,-1%
COC(=O)c1ccc(NC(=O)C2(S(=O)(=O)c3ccc(C)cc3)CC2)cc1,.,.,.,11%,.,.
COc1ccc(NC(=O)c2ccc(C)cc2Cl)c([N+](=O)[O-])c1,-39%,37*,?,-9%,i,-4%
Cc1nn(-c2ccccc2)c2c1C1(C(=O)N(C)c3ccccc31)N(c1ccccc1)C(=O)N2 (centres undefined),-5%,9,-1%,-8%,-7,0%
CNCCCOc1cccc(Oc2ccccc2)c1,30%,34*,1%,-7%,100*,-10%
Cc1cccc(NC(=O)c2ccccc2C(=O)O)c1,-9%,9,5%,-2%,0,-12%
O=C(ONc1ccc(N=NC(=O)c2ccccc2O)cc1)c1ccccc1,-29%,-3,-9%,-2%,-9,73%
CCCCCn1c(-c2ccco2)nc2nc3ccccc3nc21,86%,9.2*,-18%,3%,-20,9%
O=C1CN(C(=O)COC(=O)CCC(=O)c2ccc(Cl)cc2)c2ccccc2N1,-15%,.,20%,.,.,-2%
C=C(C)C1CC=C(C)/C(=N/NC(=O)COc2cccc3ccccc23)C1 (centres undefined),-24%,-1,-1%,?,13,17%
O=C(COc1ccccc1)NNC(=O)c1cc2ccccc2oc1=O,-8%,12,6%,?,18,102%
Cc1cccc(/C=N/NC(=O)C(C)Nc2cccc3ccccc23)n1 (centres undefined),42%,16*,-11%,?,12,38%
CN(Cc1nc(-c2ccccc2)no1)C(=O)c1ccc2c(c1)OCO2,-5%,.,2%,?,.,-12%
CCSc1nnc(-c2ccc(OC)cc2)o1,-2%,56*,-7%,2%,98*,0%
CC(OC(=O)c1cc2c(s1)CCCCC2)C(=O)NC(N)=O (centres undefined),-13%,23*,29%,-9%,35,4%
CCc1cc(=O)oc2cc(C)c(CN3CCCCC3)c(O)c12,-21%,-2,6%,?,-11,1%
O=C(CSc1nc2ccccc2s1)Nc1ccc(N2CCOCC2)c(Cl)c1,-15%,1,-27%,-4%,12,-11%
SMILES,AmpC inh no detg,Cycloheximide cs,SARS PLpro yeast,AmpC detergent,Shiga inhibitor,AMA1 RON2 block
CC(C)(C)c1ccc(C(CC(=O)O)NC(=O)CSc2ccccc2)cc1 (centres undefined),-2%,-2,-3%,5%,17,4%
CCOC(=O)C1(CC2CCCCO2)CCN(C(=O)Nc2cccc(SC)c2)CC1 (centres undefined),0%,-3,-1%,-1%,8,2%
CCc1cnc2c(c1SCC(=O)NCc1ccccc1Cl)c(=O)n(C)c(=O)n2C,.,.,.,3%,.,.
CCN(CC)C(=O)CSc1nc(-c2ccc(C)cc2)nc2c1COC(C)(C)C2,110%,20*,3%,-9%,15,0%
Cc1cccc(N2CCN(C(=O)CNC(=O)c3ccccc3)CC2)c1C,-9%,33*,0%,-1%,63*,11%
CCOC(=O)N/N=C(\CCC(=O)O)c1cccs1,82%,17*,1%,0%,35*,-10%
NC(=O)C1CC(=O)N(c2ccc(OCc3ccc(F)cc3)cc2)C1 (centres undefined),-1%,37*,3%,0%,94*,20%
CCSc1nc(C2CC2)cc(-c2cccs2)c1C#N,-22%,16*,-16%,?,10,64%
Cc1cccc(/C=C(\c2nc3ccccc3[nH]2)S(=O)(=O)c2ccccc2)c1,-26%,-4,-6%,-3%,-6,-3%
O=C1Nc2ccccc2C(O)(C(=O)NCc2ccco2)N1c1ccc(Cl)cc1 (centres undefined),-19%,18*,-1%,-3%,31,-3%
COc1cc(C(=O)N=c2sccn2C)c([N+](=O)[O-])cc1OC,-18%,-2,6%,1%,-11,-5%
O=[N+]([O-])c1ccc(NC(=S)N2CCc3ccccc32)cc1,-37%,29,-5%,2%,42*,-7%
CC(=O)N1CCOc2ccc(S(=O)(=O)N3CCC(C(=O)Nc4ccc(F)cc4)CC3)cc21,15%,19,?,-2%,-2,-12%
O=C(/C=C/c1ccccc1)NC(=S)Nc1ncccn1,-24%,25*,-1%,-2%,51*,61%
CCOc1ccc(N(C)S(=O)(=O)c2cc(-c3cc(C)no3)ccc2C)cc1,26%,11,-5%,5%,16,-11%
CCOc1ccc2oc(C(=O)OCC(=O)NC3CCCCC3)c(C)c2c1,-17%,.,16%,10%,.,-8%
Fc1cccc(NC(=S)NCCc2ccccc2)c1,-41%,45*,?,-12%,96*,-15%
COc1ccc(-c2nnc(SCC(=O)NC3CCCCC3)o2)cc1,-3%,-5,-2%,1%,13,-4%
COc1ccc(OC)c(C2/C(=C(/O)c3cnn(-c4ccccc4)c3C)C(=O)C(=O)N2CCN(C)C)c1 (centres undefined),-21%,7,-5%,1%,10,1%
COc1ccccc1C1CC(=O)Oc2cc(OC)c(OC)c(OC)c21 (centres undefined),-12%,0,5%,.,i,-1%
Cc1cc(Cl)ccc1OCCCC(=O)NCCN1C(=O)S/C(=C\c2cccnc2)C1=O,119%,31*,3%,6%,40,7%[2.32 µM]
